# PubChem BioAssay AID485276 (Southern Research Specialized Biocontainment Screening …, 2010)
# Results with a measured potency or affinity are listed apart. The source made the active and inactive calls. No rule for the calls is given here.
# Test: antiviral efficacy against SV40, host toxicity – BSC cells, set 3, confirmation (AID 485276)
smiles,measurement,value
Oc1ccc(Cc2ccc(O)cc2)cc1,outcome,inactive
